Assay results published in PMC5540273 (PLoS ONE, 2017).

Columns and labels:
Conditions in all cases: concentration: 1 μM, replicates: in singlicate; n = 1
EPHB3 = test system: EPHB3
EPHB4 = test system: EPHB4
EPHB6 = test system: EPHB6
ERBB2 = test system: ERBB2
ERBB3 = test system: ERBB3
ERBB4 = test system: ERBB4
ERK1 = test system: T1, ERK1
T1 construct: gene MAPK3

ERK2 = test system: T2, ERK2
T2 construct: gene MAPK1

ERK3 = test system: T3, ERK3
T3 construct: gene MAPK6

ERK4 = test system: T4, ERK4
T4 construct: gene MAPK4
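Also: KINOMEscan kinase panel screen.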

| SMILES | %Inh (EPHB3) [%] | %Inh (EPHB4) [%] | %Inh (EPHB6) [%] | %Inh (ERBB2) [%] | %Inh (ERBB3) [%] | %Inh (ERBB4) [%] | %Inh (ERK1) [%] | %Inh (ERK2) [%] | %Inh (ERK3) [%] | %Inh (ERK4) [%] |
| --- | --- | --- | --- | --- | --- | --- | --- | --- | --- | --- |
| O=C(Nc1ccc2c(c1)OCO2)NC1CCN(c2ccnc(NCc3ccc(F)cc3)n2)CC1 [GSK1379859] | 15 | 0 | 4 | 35 | 0 | 43 | 0 | 0 | 9 | 3 |
| Cc1nnc(-c2ccc(C)c(-c3ccc(C(=O)O)cc3)c2)o1 [GW608005] | 6 | 5 | 0 | 36 | 0 | 76 | 0 | 0 | 0 | 0 |
| Nc1ncnc2c1ncn2-c1ccc(Cl)cc1 [AH2635] | 3 | 7 | 10 | 53 | 1 | 50 | 0 | 0 | 18 | 0 |
| CN1C(=O)C(Nc2cc(Cl)c(O)c(Cl)c2)=C(c2ccc(Cl)cc2)C1=O [SB-404321] | 0 | 0 | 0 | 24 | 0 | 0 | 0 | 9 | 0 | 0 |
